# Results reported in PubChem BioAssay (NCI).
# About 83,000 compounds went through this panel and 20% of them were active in at least one assay; those are over-represented in the sample as a whole.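 In brief: 96-well plates, 48 h treatment, single concentration, percent growth endpoint.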 Unmarked numbers belong to inactive results. Active and inactive are the calls of the source. How the source made its calls: active means growth percent below 10; inactive means the rest.
# Legend:
# Assay in all cases: NCI-60 one-dose screen, 48 h (100 = growth as untreated, 0 = no growth, -100 = all killed)
# Settings in all cases: 10 µM unless noted
# SK-MEL-2 melanoma = system: SK-MEL-2 melanoma
# EKVX NSCLC = system: EKVX NSCLC
# SN12C renal = system: SN12C renal
# UO-31 renal = system: UO-31 renal
# TK-10 renal = system: TK-10 renal
# ACHN renal = system: ACHN renal
# CAKI-1 renal = system: CAKI-1 renal
# A498 renal = system: A498 renal
# CCRF-CEM leukemia = system: CCRF-CEM leukemia
# MOLT-4 leukemia = system: MOLT-4 leukemia
# SR leukemia = system: SR leukemia
# RPMI-8226 leukemia = system: RPMI-8226 leukemia
# OVCAR-8 ovarian = system: OVCAR-8 ovarian
# OVCAR-5 ovarian = system: OVCAR-5 ovarian
# SK-OV-3 ovarian = system: SK-OV-3 ovarian
# IGROV1 ovarian = system: IGROV1 ovarian
# OVCAR-3 ovarian = system: OVCAR-3 ovarian
# HS 578T breast = system: HS 578T breast
# NCI/ADR-RES ovarian = system: NCI/ADR-RES ovarian
Compound,growth (SK-MEL-2 melanoma),growth (EKVX NSCLC),growth (SN12C renal),growth (UO-31 renal),growth (TK-10 renal),growth (ACHN renal),growth (CAKI-1 renal),growth (A498 renal),growth (CCRF-CEM leukemia),growth (MOLT-4 leukemia),growth (SR leukemia),growth (RPMI-8226 leukemia),growth (OVCAR-8 ovarian),growth (OVCAR-5 ovarian),growth (SK-OV-3 ovarian),growth (IGROV1 ovarian),growth (OVCAR-3 ovarian),growth (HS 578T breast),growth (NCI/ADR-RES ovarian)
O=C(Nc1cccnc1)c1ccc2ccc3ccc(C(=O)Nc4cccnc4)nc3c2n1,25.8%,54.4%,32.4%,36.3%,37.1%,23.3%,10.7%,-39.1% (active),28.5%,32.1%,42.6%,18.7%,22.6%,36.9%,47.6%,15.4%,23.3%,46.4%,79.8%
C=CCc1nc2ccccc2s1,107%,109%,110%,63.6%,94.3%,101%,98.3%,108%,84.1%,89.1%,98.9%,92.4%,98%,101%,110%,74.6%,114%,102%,111%
O=C(N=c1n(-c2ccccc2)nc2n1CCN2C1=NCCN1C(=O)c1ccc(Cl)cc1)c1ccc(Cl)cc1,83.3%,77.1%,80.8%,59.8%,74.6%,59.1%,75.2%,73.7%,51.4%,14.5%,73.9%,73.2%,78.7%,88.8%,92.9%,59%,53.6%,82.7%,73.3%
CC1(C)NCCC[C@]2(C)[C@H]3C=CC4=C5C[C@](C)(CO)CC[C@]5(C)CC[C@@]4(C)[C@]3(C)CC[C@@H]12,-84.9% [100 µM] (active),-87.1% [100 µM] (active),-94% [100 µM] (active),-98.1% [100 µM] (active),-78.3% [100 µM] (active),-95.4% [100 µM] (active),-96.5% [100 µM] (active),-88.7% [100 µM] (active),-44.1% [100 µM] (active),-56.7% [100 µM] (active),-5.08% [100 µM] (active),-43.8% [100 µM] (active),-57.8% [100 µM] (active),-98.7% [100 µM] (active),-80.1% [100 µM] (active),-84.5% [100 µM] (active),-78.8% [100 µM] (active),-46.8% [100 µM] (active),-86.4% [100 µM] (active)
Cc1cnc(N)nc1OCCNC(=O)c1cccc(-c2ccc(S(=O)(=O)Nc3ccc4c(c3)N(C(=O)C3CC3)CCC4)cc2)c1,74.4%,98.9%,79.7%,77.1%,93.1%,84.9%,77.4%,40.2%,64.1%,37.7%,104%,42.7%,67.4%,105%,98.8%,74%,79.5%,75.3%,102%
C=C(C)[C@@H]1CC[C@]2(C(=O)N3CCN(C)CC3)CC[C@]3(C)[C@H](CC[C@@H]4[C@@]5(C)C/C(=C/c6ccncc6)[C@H](O)C(C)(C)[C@@H]5CC[C@]43C)[C@@H]12,-60.1% [100 µM] (active),-1.55% [100 µM] (active),-44.2% [100 µM] (active),-61.4% [100 µM] (active),22% [100 µM],-0.441% [100 µM] (active),12.1% [100 µM],-28.9% [100 µM] (active),-5.24% [100 µM] (active),-24.4% [100 µM] (active),-14.3% [100 µM] (active),-26.6% [100 µM] (active),-57.9% [100 µM] (active),7.38% [100 µM] (active),0.185% [100 µM] (active),-23.5% [100 µM] (active),-50% [100 µM] (active),-19.5% [100 µM] (active),-64% [100 µM] (active)
CC(C)c1ccc(/C=N/N=C(N)N)cc1,102%,87.1%,93.8%,73.2%,95.1%,83.2%,50.9%,106%,35.7%,45.7%,21.6%,17.1%,89.8%,89.5%,85.5%,89.5%,72.6%,97.8%,79.4%
O=S(=O)(/N=c1/n(-c2ccccc2)nc2n1CCN2C1=NCCN1)c1ccc(-c2ccccc2)cc1,115%,95.9%,93.6%,84.4%,108%,101%,92%,82.9%,94.7%,95.1%,67.4%,96.8%,103%,96.6%,100%,95.4%,101%,93.4%,104%
O=C(Nc1ccc(C(=O)/C=C/c2ccc(N3CCOCC3)cc2)cc1)Nc1ccc([N+](=O)[O-])cc1,97.6%,112%,97%,83.5%,88.5%,94.4%,82.6%,5.47% (active),84.4%,66.2%,94.1%,77%,92.4%,94.4%,90.5%,72.5%,93.9%,111%,98.5%
CC1(C)[C@@H](NOCCCN)CC[C@]2(C)[C@H]3C(=O)C=C4[C@@H]5C[C@](C)(C(=O)O)CC[C@]5(C)CC[C@@]4(C)[C@]3(C)CC[C@@H]12,-63.8% [100 µM] (active),-41.4% [100 µM] (active),-82.8% [100 µM] (active),-100% [100 µM] (active),-84.1% [100 µM] (active),-100% [100 µM] (active),-79.1% [100 µM] (active),-88.7% [100 µM] (active),11.6% [100 µM],-6.4% [100 µM] (active),17.9% [100 µM],-5.46% [100 µM] (active),-25.9% [100 µM] (active),-100% [100 µM] (active),-23.7% [100 µM] (active),-88.5% [100 µM] (active),–,-22.8% [100 µM] (active),-34.2% [100 µM] (active)
COc1cc(Cl)cc(-c2nn(C(=O)NS(=O)(=O)c3ccccc3)cc2-c2ccncc2)c1,98.7%,61.2%,94.5%,70.6%,97.2%,80%,80.9%,82.9%,94.6%,82.8%,87.6%,91.7%,33.1%,96.5%,83.2%,92.1%,104%,79.2%,97.5%
N#C/C(C(=O)c1ccccc1)=C1/C(=O)Nc2ccc(F)cc21,108%,94.2%,98%,74%,122%,92.6%,86.3%,81.1%,116%,104%,118%,104%,101%,106%,84.5%,97.4%,106%,98.6%,97.5%
C=C(C)[C@@H]1CC[C@]2(C)[C@H](C(=O)C=C3[C@@H]4C[C@](C)(C(=O)N5CCN(C)CC5)CC[C@]4(C)CC[C@]32C)[C@@]1(C)CCC#N,-78.6% [100 µM] (active),-20.8% [100 µM] (active),-86.9% [100 µM] (active),-100% [100 µM] (active),-87.8% [100 µM] (active),-93.7% [100 µM] (active),-96.2% [100 µM] (active),-73.7% [100 µM] (active),-34% [100 µM] (active),-45.9% [100 µM] (active),34.7% [100 µM],-54.5% [100 µM] (active),-70.9% [100 µM] (active),-75.9% [100 µM] (active),-76.1% [100 µM] (active),-76% [100 µM] (active),-76.6% [100 µM] (active),-54.8% [100 µM] (active),-81.3% [100 µM] (active)
CC(C)=CC/C=C(/C)[C@H]1CC[C@]2(C)[C@@H]1CC[C@@H]1[C@@]3(C)CC/C(=N/O)C(C)(C)[C@@H]3CC[C@]12C,59.2% [100 µM],72.2% [100 µM],41% [100 µM],58.3% [100 µM],82% [100 µM],54.3% [100 µM],57.4% [100 µM],88.8% [100 µM],38.4% [100 µM],27.6% [100 µM],45.2% [100 µM],52% [100 µM],40.8% [100 µM],80.6% [100 µM],68.8% [100 µM],76.2% [100 µM],–,64.3% [100 µM],63.9% [100 µM]
C=C(CC(=O)OC)C(C)=O,118%,99%,100%,88.2%,107%,109%,101%,95.1%,118%,95.2%,112%,120%,107%,112%,103%,101%,106%,96.5%,113%
